The values that follow come from the supplement of paper PMC4206467.

The structures appear in SMILES notation.

For this experiment, the system named is Perkinsus marinus PRA240. The experiment can be described thus: ATP content (proliferation) relative to DMSO control; higher = more parasite growth (less inhibition). The settings on record: 20 µM; 4 days. How it is done: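 Perkinsus marinus PRA240 trophozoites (2-5x10^6 cells/ml, 100 µl, 96-well) were exposed once to MMV Malaria Box compounds at 20 µM (0.1% DMSO) in triplicate. ATP content (ATPlite bioluminescence) was read at day 4 post-exposure and normalised to DMSO + cells control wells (100% activity). Compounds were identified by joining plate and well to the Malaria Box list.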
For `Clc1cc(Br)ccc1-c1ccc(CNCC2CCNCC2)o1`, the ATP content was 243%.

With `O=C1CC(O)(C(F)(F)C(F)(F)F)Oc2ccccc21` (stereo not given), the ATP content was determined as 34.8%.

In the case of `O=C(NCc1ccco1)C1CCN(S(=O)(=O)c2ccc(Br)cc2)CC1`, the ATP content worked out at 147%.

`CC(=O)c1ccc(NC(=O)CSc2nc(-c3ccccc3Cl)ns2)cc1`: the ATP content was found to be 125%.

The compound `COc1cc(C(=O)ON=C(N)Cc2cccc3ccccc23)cc(OC)c1OC` had an ATP content of 87.4%.

On to `CCCCCn1c(=N)n(CC(O)COc2cccc(C)c2)c2ccccc21` (stereo not given), for which the ATP content was 127%.

The compound `COc1cccc(Nc2nc(N)c3ccccc3n2)c1` displayed an ATP content of 9.11%.

As to `OC(CNCC1CCCO1)Cn1c2ccc(Cl)cc2c2cc(Cl)ccc21` (stereo not given), the ATP content was 142%.

With `COc1cc(-c2nc(-c3ccccc3)c(-c3ccccc3)[nH]2)cc(OC)c1O`, the ATP content turned out to be 61.1%.

The compound `CC(C)(C)C(=O)Nc1ccc(C(=O)Nc2cccc(-c3nc4ccccc4[nH]3)c2)cc1` yielded an ATP content of 67.7%.

In turn, `COc1ccc(-c2cn3c(C(=O)Nc4ccccc4Cl)c(-c4ccccc4)c4c3n2CCCC4)cc1` had an ATP content of 99.7%.

Turning to `Nc1ccc(-c2nc3cc(Oc4ccc(Oc5ccc6[nH]c(-c7ccc(N)cc7)nc6c5)cc4)ccc3[nH]2)cc1`, the ATP content came to 74.1%.

As for `COc1ccc(CN2CCCC(C(=O)c3ccc(C(F)(F)F)cc3)C2)c(O)c1` (stereo not given), the ATP content came out at 117%.

`Cc1cc(N2CCCC2)nc(Nc2ccc(NC(=O)CCc3ccccc3)cc2)n1` returned an ATP content of 119%.

On to `CCOc1ccc(Nc2ccnc3cc(Cl)ccc23)cc1`, for which the ATP content stood at 55.2%.

`O=C(Nc1ccc(Br)cc1)Nc1cccc(Cl)c1` showed an ATP content of 142%.

`O=C(Nc1ccc(-c2nc3cc(NC(=O)c4ccc(Cl)cc4)ccc3[nH]2)cc1)c1ccc(Cl)cc1` showed an ATP content of 141%.

`CCOc1cc(Cl)c(C(C)NC(=O)c2ccccc2)cc1OCC` (stereo not given): the ATP content came to 91.1%.

In turn, `O=c1cc(NC2CCN(CCCc3ccccc3)CC2)c2cc(Cl)ccc2o1` displayed an ATP content of 167%.

`CCOc1ccc(Nc2c3ccccc3nc3ccccc23)cc1` had an ATP content of 159%.
